Calls of active or inactive are those of the source. Rule for the calls: active = hit-call score of the fitted dose curve at least 0.9, where 1 is the maximum; inactive = score below 0.9.

As a reminder, the AC50 is the concentration giving half of the maximal activity seen.

The assay is described as follows: ATG_ISRE_CIS: Attagene CIS-FACTORIAL HepG2 Assay for human Interferon Regulatory Factor 1 (IRF1) binding to an Interferon-Stimulated Response Element (ISRE) (AID 2282948). Particulars: HepG2 ISRE cis-reporter (Attagene), mRNA transcription readout; actives raise or lower the signal. Put shortly:
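Cell-based cis-reporter assay; HepG2; 24 h exposure; reporter mRNA by RT-PCR plus capillary electrophoresis fluorescence; activity in either direction scored relative to DMSO.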
With `Nc1c(Oc2ccccc2)cc(O)c2c1C(=O)c1ccccc1C2=O`, the result was inactive.
The same measure, in the same setting: for `C=CCN=C=S` the value was “inactive”.
The same measure, in the same setting: the same measure for `C[C@]12CC[C@@H](O)C[C@@H]1CC[C@@H]1[C@@H]2CC[C@]2(C)C(=O)CC[C@@H]12`: “inactive”.
Still for that read-out and setting: for `C#CCOC(=O)/C=C(C)/C=C/CC(C)CCCC(C)C` (centres undefined) the value was “inactive”.
Turning to `C=C(C)[C@@H]1CC=C(C=O)CC1`, the result was inactive.
For the compound `CN(C)[C@@H]1C(=O)C(C(N)=O)=C(O)[C@@]2(O)C(=O)C3=C(O)c4c(O)ccc(Cl)c4[C@@](C)(O)[C@H]3C[C@@H]12`, the compound was classed as inactive.
Still for that read-out and setting: for `Cc1cc(C)cc(C)c1` the value was “inactive”.
In the case of `O=c1[nH]c2ccccc2n1C1CCN(CCCC(c2ccc(F)cc2)c2ccc(F)cc2)CC1`, the AC50 was 3.71 µM (active).
On to `C=CCCl`, for which the compound was called inactive.
For the compound `C1CN2CCN1CC2`, the call was inactive.
Same read-out and setting: the same measure for `COCC(=O)N(c1c(C)cccc1C)[C@H](C)C(=O)OC`: “inactive”.
The same measure, in the same setting: for `CCCSP(=S)(OCC)Oc1ccc(SC)cc1` (centres undefined) the value was “inactive”; for `CCOc1ccc(N)cc1`, “inactive”; for `COc1ccc([N+](=O)[O-])cc1O`, “inactive”.
On to `OC(Cc1ccccc1Cl)(Cn1[nH]cnc1=S)C1(Cl)CC1` (centres undefined), for which the concentration at half-maximal activity (AC50) is 100 µM (active).
Take `CC(C)(C)c1ccccc1O`: the compound was classed as inactive.
For `CC(C)[N+](=O)[O-]`, the outcome was inactive.
Still for that read-out and setting: for `CCCCCCCCCCCCc1cccc(S(=O)(=O)O)c1` the value was “inactive”.
In the case of `O=C(CCl)Nc1ccccc1`, the AC50 was 54.9 µM (active).
As for `CC(C=O)Cc1ccc2c(c1)OCO2` (centres undefined), the outcome was inactive.
On the same count and under the same terms, for `BrCCCCBr` the value was “inactive”; for `CC(C)O.CC(C)O.OCCN(CCO)CCO.OCCN(CCO)CCO.[Ti]`, “inactive”.
Regarding `CCCCOC(C)=O`, the outcome was inactive.
In the case of `Cc1ccc(OP(=O)(Oc2ccc(C)cc2C)Oc2ccc(C)cc2C)c(C)c1`, the call was inactive.

Source of the values: PubChem BioAssay (EPA / NIEHS).
